Activity calls are given as the source filed them.

Results on 5 compounds are retold here after PubChem BioAssay.

Experiment [1] can be described thus: optical density shifts of acrAB sulA E. coli – strain DRC41, OD650, 48 h, E. coli filamentation inducer project, primary screen (AID 1152).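 Also: E. coli MC1000 strain DRC41 lacking acrAB efflux pump and sulA.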 The following applies: higher = more signal, called active from +8 up or from −8 down.
A short description of experiment [2]: probe aLefty1 binding on compound microarray – biochemical, small-molecule microarray, 635/667 nm fluorescence, primary screen (AID 1153).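 Also: score merges spot fluorescence with signal-to-noise ratio from the scanned slide images.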 The following applies: higher = more signal.
The nature of experiment [3]: plasmodial surface anion channel blockers, osmotic lysis – cell-based, P. falciparum Indochina, OD700, 1 h, primary screen (AID 1154). The following applies: P. falciparum Indochina infected RBC osmotic lysis, higher = more signal, called active from +8 up or from −8 down.
The nature of experiment [4]: plasmodial surface anion channel blockers, osmotic lysis – cell-based, P. falciparum Indochina, OD700, 2 h, primary screen (AID 1155).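 Also: lysis reports solute entry through the parasite surface anion channel PSAC.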 The following applies: P. falciparum Indochina infected erythrocytes, higher = more signal, called active from +8 up or from −8 down.
A short description of experiment [5]: changes in parasitized red cell lysis, either direction – P. falciparum Indochina, OD700, 3 h, PSAC antagonist project, primary screen (AID 1156). The following applies: P. falciparum-infected erythrocytes, osmotic lysis, higher = more signal, called active from +8 up or from −8 down.
The nature of experiment [6]: plasmodial surface anion channel blockers, osmotic lysis – cell-based, P. falciparum Indochina, OD700, 18 h, primary screen (AID 1157). The following applies: P. falciparum Indochina infected erythrocytes, osmotic lysis OD700, 18 h; higher = more signal, called active from +8 up or from −8 down.
Experiment [7] can be described thus: S6 kinase pathway phospho-S6 level changes – cell-based, A549, cytoblot, luminescence, serum-stimulated, primary screen (AID 1158).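 Also: serum-stimulated A549 lung adenocarcinoma cells; signal is phosphorylated S6 detected by cytoblot immunostaining with HRP secondary.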 The following applies: 5 h, higher = more signal.
Experiment [8] deals with NADPH oxidase 2 (Homo sapiens) (UniProt P04839). As to the kind of experiment: compounds shifting NOX2 Amplex Red fluorescence – cell-based, HEK293-NOX2, PMA-stimulated, NOX inhibitor project, primary screen (AID 1159). Also: test concentration not given here. The following applies: 45 min, higher = more signal, called active from +8 up or from −8 down.
Experiment [9] addresses NADPH oxidase 4 (Homo sapiens) (UniProt Q9NPH5). As to the kind of experiment: compounds shifting NOX4 Amplex Red fluorescence – cell-based, HEK293-NOX4, tetracycline-induced, NOX inhibitor project, primary screen (AID 1160). The following applies: HEK293-NOX4, Amplex Red H2O2 fluorescence, 45 min; higher = more signal, called active from +8 up or from −8 down.
Experiment [10] has as its target NADPH oxidase 5 (Homo sapiens) (UniProt Q96PH1). Description: compounds shifting NOX5 Amplex Red fluorescence – cell-based, HEK293-NOX5, NOX inhibitor project, primary screen (AID 1161). The following applies: HEK293-NOX5, ionomycin, 45 min, higher = more signal.
Experiment [11] can be described thus: compound effects on lung adenocarcinoma cell viability – A549, calcein-AM fluorescence, 48 h, basal, profiling panel (AID 1162). Also: test concentration not given here. The following applies: higher = more signal.
The nature of experiment [12]: compound effects on differentiated 3T3-L1 adipocyte viability – cell-based, 3T3-L1 adipocytes, calcein-AM fluorescence, 48 h, basal, profiling panel (AID 1163). Also: test concentration not given here. The following applies: 3T3-L1 adipocytes viability, higher = more signal.
The nature of experiment [13]: compound effects on hepatocellular carcinoma cell viability – HepG2, calcein-AM fluorescence, 48 h, basal, profiling panel (AID 1164). Also: test concentration not given here. The following applies: higher = more signal.
A short description of experiment [14]: compound effects on multiple myeloma cell viability – MM1S, calcein-AM fluorescence, 48 h, basal, profiling panel (AID 1165).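 Also: viability of MM1S multiple myeloma cells under basal unstimulated conditions; test concentration not given here.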 The following applies: higher = more signal.
Experiment [15] can be described thus: calcein-AM signal in unstimulated myeloma cells – cell-based, calcein-AM fluorescence, 48 h, PK04 Diversity Set, profiling panel (AID 1166).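 Also: cells grown under basal conditions without added stimulus; test concentration not given here.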 The following applies: RPMI8226 myeloma viability, higher = more signal.
A short description of experiment [16]: JC-1 mitochondrial signal, unstimulated HepG2 cells – cell-based, JC-1 fluorescence, 24 h, 100 nL compound, profiling panel (AID 1167). Also: test concentration not given here. The following applies: HepG2 mitochondrial potential, higher = more signal.
Experiment [17] in a line: JC-1 mitochondrial signal, unstimulated adipocytes – cell-based, JC-1 fluorescence, 3T3-L1 adipocytes, 24 h, 100 nL compound, profiling panel (AID 1168). Also: test concentration not given here. The following applies: JC-1 mitochondrial fluorescence, higher = more signal, called active from +8 up or from −8 down.
A short description of experiment [18]: JC-1 mitochondrial signal, unstimulated myeloma cells – cell-based, JC-1 fluorescence, RPMI8226, 24 h, 100 nL compound, profiling panel (AID 1169). Also: test concentration not given here. The following applies: JC-1 mitochondrial potential fluorescence, higher = more signal.
Experiment [19] is described as follows: JC-1 mitochondrial signal, unstimulated MM1S myeloma – cell-based, JC-1 fluorescence, 24 h, 100 nL compound, profiling panel (AID 1170). Also: test concentration not given here. The following applies: MM1S mitochondrial potential, higher = more signal.
Experiment [20] in a line: resazurin metabolic signal in A549 cells – cell-based, resazurin fluorescence, 24 h, PK04 Diversity Set, profiling panel (AID 1171). Also: test concentration not given here. The following applies: A549 viability, higher = more signal, called active from +8 up or from −8 down.

NADPH oxidase 5 (Homo sapiens), sequence (Q96PH1 whole entry, looked up): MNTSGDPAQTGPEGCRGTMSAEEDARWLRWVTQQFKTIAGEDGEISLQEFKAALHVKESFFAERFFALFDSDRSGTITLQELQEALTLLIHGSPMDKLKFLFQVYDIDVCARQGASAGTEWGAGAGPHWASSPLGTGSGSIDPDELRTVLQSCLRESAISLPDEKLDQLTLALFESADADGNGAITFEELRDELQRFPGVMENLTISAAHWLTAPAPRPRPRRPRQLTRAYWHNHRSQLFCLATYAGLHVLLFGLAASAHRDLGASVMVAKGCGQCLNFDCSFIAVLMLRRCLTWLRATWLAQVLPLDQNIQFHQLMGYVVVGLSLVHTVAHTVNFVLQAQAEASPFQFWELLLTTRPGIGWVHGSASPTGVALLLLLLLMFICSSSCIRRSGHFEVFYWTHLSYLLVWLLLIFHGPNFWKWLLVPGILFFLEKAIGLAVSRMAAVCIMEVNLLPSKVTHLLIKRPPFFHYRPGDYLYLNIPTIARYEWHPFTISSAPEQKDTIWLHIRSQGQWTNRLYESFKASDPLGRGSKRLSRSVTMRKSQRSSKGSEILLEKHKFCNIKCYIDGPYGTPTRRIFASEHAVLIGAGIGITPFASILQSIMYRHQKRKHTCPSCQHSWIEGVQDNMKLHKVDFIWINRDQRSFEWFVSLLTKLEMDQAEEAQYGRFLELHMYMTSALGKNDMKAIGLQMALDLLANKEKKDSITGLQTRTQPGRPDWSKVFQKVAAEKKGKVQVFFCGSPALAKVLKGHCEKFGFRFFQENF
NADPH oxidase 2 (Homo sapiens), sequence (P04839 whole entry, looked up): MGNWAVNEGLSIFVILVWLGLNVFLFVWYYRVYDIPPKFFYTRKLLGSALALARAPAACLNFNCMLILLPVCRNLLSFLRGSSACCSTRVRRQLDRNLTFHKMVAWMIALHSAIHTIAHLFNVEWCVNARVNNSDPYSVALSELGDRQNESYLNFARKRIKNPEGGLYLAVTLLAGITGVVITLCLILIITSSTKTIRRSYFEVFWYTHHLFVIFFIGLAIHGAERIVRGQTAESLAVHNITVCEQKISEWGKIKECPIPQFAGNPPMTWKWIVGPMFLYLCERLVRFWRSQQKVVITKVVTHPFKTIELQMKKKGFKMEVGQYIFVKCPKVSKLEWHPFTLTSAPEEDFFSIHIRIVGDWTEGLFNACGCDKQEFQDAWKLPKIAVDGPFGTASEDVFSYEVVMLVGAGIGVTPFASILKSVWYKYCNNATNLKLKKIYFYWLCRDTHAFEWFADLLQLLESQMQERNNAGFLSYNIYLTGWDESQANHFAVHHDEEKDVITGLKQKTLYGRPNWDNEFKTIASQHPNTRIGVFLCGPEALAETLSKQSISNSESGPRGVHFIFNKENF
NADPH oxidase 4 (Homo sapiens), sequence (Q9NPH5 whole entry, looked up): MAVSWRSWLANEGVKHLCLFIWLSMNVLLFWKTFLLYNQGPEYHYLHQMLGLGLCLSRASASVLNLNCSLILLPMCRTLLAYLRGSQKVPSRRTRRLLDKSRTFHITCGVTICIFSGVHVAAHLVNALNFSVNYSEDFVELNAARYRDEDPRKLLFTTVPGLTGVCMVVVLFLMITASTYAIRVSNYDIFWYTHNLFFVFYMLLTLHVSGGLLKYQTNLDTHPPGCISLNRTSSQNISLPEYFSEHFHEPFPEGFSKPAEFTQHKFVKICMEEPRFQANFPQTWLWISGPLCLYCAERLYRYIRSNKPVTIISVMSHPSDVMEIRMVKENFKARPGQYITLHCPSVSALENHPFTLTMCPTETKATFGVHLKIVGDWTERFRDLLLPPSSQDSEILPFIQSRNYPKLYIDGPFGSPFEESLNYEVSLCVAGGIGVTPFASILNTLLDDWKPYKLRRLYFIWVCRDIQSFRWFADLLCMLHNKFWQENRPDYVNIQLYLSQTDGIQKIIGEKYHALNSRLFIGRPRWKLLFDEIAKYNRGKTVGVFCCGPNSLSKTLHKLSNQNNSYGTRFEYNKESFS

For `COC(=O)C(CC#Cc1ccc2c(c1)[C@]1(C(=O)N2)[C@H](C(=O)Nc2nc3ccccc3s2)[C@H]2C(=O)O[C@H](c3ccccc3)[C@H](c3ccccc3)N2[C@@H]1c1ccc(O)cc1)C(=O)OC`, the z-score in experiment [1] is -1.2 (inactive); in experiment [3], 1.14 (inactive); in [4], 0.922 (inactive); in experiment [5] it was -4.32 (inactive); in experiment [6], 1.3 (inactive); in [7], 0.0065. For the same compound, the z-score in experiment [8] was 1.28 (inactive); in experiment [9], 0.602 (inactive); in experiment [10], -0.0824; in [11], 0.567; in [12], 0.823; in experiment [13], 1.49. Also, the z-score in [14] was -1.15; in experiment [15] it was -3.43; in experiment [16] it was -2.74; in experiment [17], -0.383 (inactive); in experiment [18], -1.31; in experiment [19], -0.561. In experiment [20], the z-score was 0.502 (inactive). Further, the composite z-score in experiment [2] is 0.0809.

As for `CCOC(=O)[C@H]1C/C=C/C[C@H](C(=O)OCC)C(=O)O[C@H]2[C@@H](OC)O[C@H](CO)[C@@H](OC(=O)c3c(OC)cccc3OC)[C@@H]2OC1=O`, the z-score is -0.664 (inactive) in experiment [1]; 13.5 (active) in [3]; 2.34 (inactive) in experiment [4]; -0.083 (inactive) in [5]; 1.2 (inactive) in experiment [6]; 0.122 in experiment [7]. The z-score is -3.32 (inactive) in experiment [8]; -0.754 (inactive) in experiment [9]; -3.76 in experiment [10]; -4.24 in experiment [11]; 0.125 in experiment [12]; -4.96 in experiment [13]. Besides, the z-score was -3.3 in experiment [14]; -4.09 in experiment [15]; -3.48 in experiment [16]; 0.154 (inactive) in [17]; -0.999 in experiment [18]; -1.96 in experiment [19]. Moreover, the z-score in experiment [20] is -4.38 (inactive). Also, in experiment [2], the composite z-score turned out to be 0.446.

With `CC(C)C[C@@H]1NC(=O)[C@@H]2C[C@H](C(=O)O)[C@H](c3cccc(OCCO)c3)N2C1=O`, the z-score in experiment [1] was 0.649 (inactive); in experiment [3] it was 3.95 (inactive); in [4], 0.373 (inactive); in experiment [5], -0.917 (inactive); in experiment [6] it was 0.0571 (inactive); in [7], -0.129. Further, the z-score is 1.34 (inactive) in experiment [8]; 0.663 (inactive) in experiment [9]; 2.01 in experiment [10]; 0.196 in experiment [11]; 0.237 in experiment [12]; -0.404 in [13]. Further, the z-score in [14] was 0.101; in [15], -0.57; in experiment [16], 0.555; in experiment [17], -0.531 (inactive); in experiment [18] it was 0.719; in experiment [19], 0.897. The z-score in [20] was 0.0499 (inactive). The composite z-score in experiment [2] was -0.0966.

Consider `[N-]=[N+]=NCc1ccccc1C[C@]1(C(N)=O)COC(c2ccc(OCCCO)cc2)=N1`, for which the z-score in [1] was 2.84 (inactive); in experiment [3], 15.3 (active); in [4], 1 (inactive); in experiment [5] it was 1.68 (inactive); in [6] it was -0.185 (inactive); in experiment [7], 2.31. For the same compound, the z-score is -1.48 (inactive) in [8]; -0.0652 (inactive) in experiment [9]; -1.07 in [10]; 0.446 in experiment [11]; 0.431 in [12]; 1.28 in experiment [13]. The z-score in [14] was -0.761; in experiment [15] it was 0.0881; in experiment [16], -0.234; in experiment [17] it was 1.16 (inactive); in [18], -0.425; in [19], 1.07. The z-score in experiment [20] was -1.1 (inactive). In addition, in [2], the composite z-score came to 0.52.

As to `CCCC=C(CCC)[C@@H](NC(=O)c1cccs1)c1ccc(C(F)(F)F)cc1`, the z-score in experiment [1] is -0.938 (inactive); in [3], 3.15 (inactive); in [4], -0.119 (inactive); in experiment [5] it was 1.36 (inactive); in [6], -1.39 (inactive); in experiment [7] it was 1.42. Further, the z-score is -4.56 (inactive) in experiment [8]; -3.52 (inactive) in experiment [9]; -2.77 in experiment [10]; -1.43 in experiment [11]; 0.203 in experiment [12]; -0.809 in [13]. Further, the z-score was -1.41 in experiment [14]; -4.35 in experiment [15]; 1.34 in [16]; -0.229 (inactive) in experiment [17]; -0.393 in [18]; -1.71 in [19]. Besides, the z-score in experiment [20] was 1.73 (inactive). The compound also displayed a composite z-score in experiment [2] of 0.504.
